The source of these data is PubChem BioAssay.

The nature of test [1]: yeast TOR pathway RPL19A-GFP modulators, primary screen, cell-based, S. cerevisiae, multiplex flow cytometry (AID 1862; in the data active = percent of DMSO control GFP below about 86%;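 note: lower values mimic rapamycin by blocking the RPL19A rise seen in DMSO cells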). To be noted: S. cerevisiae RPL19A-GFP strain, flow cytometry fluorescence, 3 h; at 10 µM; stronger effect = lower value.
The nature of test [2]: modulators of MEP2-GFP levels in yeast, primary screen, S. cerevisiae, multiplex flow cytometry (AID 1867;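 active = GFP response, as percent of the DMSO control, above the screen-wide mean plus 3 SD, about 139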;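 note: median GFP channel fluorescence of barcode-gated MEP2-GFP cells measured by flow cytometry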). As to conditions: S. cerevisiae MEP2-GFP strain, 3 h, at 10 µM, stronger effect = higher value, 100% means same as DMSO wells.
Test [3] in a line: modulators of CIT2-GFP expression in yeast, primary screen, S. cerevisiae, GFP fusion, multiplex flow cytometry (AID 1870;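 active = percent response above a set limit, the screen-wide mean plus 3 SD, cut at about 130% in these data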;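 note: barcoded CIT2-GFP strain pooled with four other GFP strains with rapamycin as positive control; median GFP fluorescence per well over plate mean of DMSO wells so 100% = DMSO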). As to conditions: 3 h, at 10 µM, stronger effect = higher value.
The nature of test [4]: modulators of LAP4-GFP expression in yeast, primary screen, S. cerevisiae, multiplex flow cytometry (AID 1873;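 active = GFP signal, as percent of the solvent control, above the screen mean plus 3 SD, about 149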). To be noted: 3 h, at 10 µM, stronger effect = higher value.
Test [5] is described as follows: modulators of AGP1-GFP expression in yeast TOR pathway, primary screen, cell-based, multiplex flow cytometry, S. cerevisiae (AID 1887;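 active = GFP signal above the screen-wide mean plus 3 SD, that is over about 124.5% of the solvent control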;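 note: AGP1-GFP fusion strain of S. cerevisiae within a five-strain barcoded multiplex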). To be noted: 3 h, at 10 µM, stronger effect = higher value.
Test [6] can be described thus: inhibitors of CD8+ T cell-vesicle binding, pilot screen, LFA-1/ICAM-1 modulator project, MLPCN validation set, flow cytometry (AID 2523;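 active = response below a set limit, under 55% cells CD8-positive and vesicle-bound, and CD8 cells' 90th-percentile brightness under 279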;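 for vesicle binding response: mean PE anti-B7-1 fluorescence of CD8+ cells relative to row control; 100% = QL9-loaded vesicles with DMSO vehicle in the same plate row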). To be noted: 2C mouse CD8+ T cells, at 7 µM, stronger effect = lower value; double positive events: measured here: CD8+/vesicle+ event percentage.
For test [7], the target named is Integrin beta-1 (Homo sapiens) + Integrin alpha-4 (Homo sapiens) (UniProt P13612+P05556). As to the kind of experiment: inhibition of HUTS-21 binding to VLA-4, pilot screen, VLA-4 allosteric modulator project, U937 cells, HUTS-21 mAb, flow cytometry, validation set (AID 2674;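 active = inhibition above 50%, about 3 SD of the validation set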;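 note: antibody binding induced by the VLA-4 ligand LDV present at three times its Kd; 0% = LDV ligand with antibody and no compound and 100% = antibody without LDV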). To be noted: HUTS-21 LIBS mAb binding, at 6.7 µM, stronger effect = higher value, binding induced by LDV ligand.
Sequence of Integrin beta-1 (Homo sapiens) + Integrin alpha-4 (Homo sapiens) (P05556 whole entry, looked up): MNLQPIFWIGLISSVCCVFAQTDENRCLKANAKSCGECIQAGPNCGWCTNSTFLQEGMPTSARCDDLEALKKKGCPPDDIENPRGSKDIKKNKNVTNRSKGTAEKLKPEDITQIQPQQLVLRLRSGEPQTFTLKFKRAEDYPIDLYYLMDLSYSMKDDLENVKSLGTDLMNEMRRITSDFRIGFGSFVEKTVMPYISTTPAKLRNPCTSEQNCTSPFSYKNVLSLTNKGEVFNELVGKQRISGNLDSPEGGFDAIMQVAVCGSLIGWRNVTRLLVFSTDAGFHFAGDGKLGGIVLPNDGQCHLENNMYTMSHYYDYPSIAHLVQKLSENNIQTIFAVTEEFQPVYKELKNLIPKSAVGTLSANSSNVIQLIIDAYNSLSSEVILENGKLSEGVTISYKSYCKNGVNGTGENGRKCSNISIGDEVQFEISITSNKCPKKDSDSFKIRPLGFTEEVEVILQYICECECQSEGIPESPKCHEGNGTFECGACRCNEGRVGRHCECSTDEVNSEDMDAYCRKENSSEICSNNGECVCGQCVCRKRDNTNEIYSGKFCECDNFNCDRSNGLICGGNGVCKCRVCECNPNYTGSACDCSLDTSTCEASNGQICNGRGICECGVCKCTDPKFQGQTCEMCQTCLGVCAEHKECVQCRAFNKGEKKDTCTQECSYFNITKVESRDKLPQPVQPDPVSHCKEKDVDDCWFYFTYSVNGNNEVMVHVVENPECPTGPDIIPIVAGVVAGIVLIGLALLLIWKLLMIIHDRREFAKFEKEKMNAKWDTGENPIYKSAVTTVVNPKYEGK
Sequence of Integrin beta-1 (Homo sapiens) + Integrin alpha-4 (Homo sapiens) (P13612 whole entry, looked up): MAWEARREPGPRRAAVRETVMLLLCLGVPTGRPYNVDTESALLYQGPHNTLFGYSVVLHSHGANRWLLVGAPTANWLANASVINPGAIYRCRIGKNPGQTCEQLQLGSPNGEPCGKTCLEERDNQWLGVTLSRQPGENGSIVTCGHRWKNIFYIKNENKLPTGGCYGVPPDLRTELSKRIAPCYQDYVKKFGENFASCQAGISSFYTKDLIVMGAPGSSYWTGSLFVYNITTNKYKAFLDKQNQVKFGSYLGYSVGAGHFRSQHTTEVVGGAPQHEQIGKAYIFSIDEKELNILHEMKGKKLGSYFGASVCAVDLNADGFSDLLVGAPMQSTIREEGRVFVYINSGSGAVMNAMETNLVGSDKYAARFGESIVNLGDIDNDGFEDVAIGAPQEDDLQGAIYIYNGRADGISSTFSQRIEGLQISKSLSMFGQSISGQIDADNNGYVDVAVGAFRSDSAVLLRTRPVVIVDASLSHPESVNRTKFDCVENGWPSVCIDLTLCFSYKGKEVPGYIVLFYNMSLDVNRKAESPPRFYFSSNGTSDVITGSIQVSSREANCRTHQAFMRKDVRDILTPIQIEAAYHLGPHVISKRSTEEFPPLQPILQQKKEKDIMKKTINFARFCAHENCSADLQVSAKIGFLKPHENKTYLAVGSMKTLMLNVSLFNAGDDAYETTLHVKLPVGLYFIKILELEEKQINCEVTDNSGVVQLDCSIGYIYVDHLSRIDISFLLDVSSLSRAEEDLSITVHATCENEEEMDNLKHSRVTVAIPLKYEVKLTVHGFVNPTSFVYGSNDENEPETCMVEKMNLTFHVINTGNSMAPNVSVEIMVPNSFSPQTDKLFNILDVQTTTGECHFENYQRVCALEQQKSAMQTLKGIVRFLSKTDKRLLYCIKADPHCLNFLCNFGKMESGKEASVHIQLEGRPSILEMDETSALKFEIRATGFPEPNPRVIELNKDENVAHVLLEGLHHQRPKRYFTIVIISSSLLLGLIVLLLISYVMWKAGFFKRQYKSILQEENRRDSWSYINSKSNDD

The nature of test [8]: superoxide lowering in aged yeast cells, pilot screen, validation compound set (AID 2706;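 active = superoxide response below 65% of plate, a cut near 3 SD across the whole screen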;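 note: yeast exposed to compound for one week at 30 degrees C before staining; 100% = mean of all compound wells on the same plate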). To be noted: S. cerevisiae aging, superoxide DHE fluorescence; at 10 µM; stronger effect = lower value.
Test [9] deals with Beta-adrenergic receptor kinase 1 (Homo sapiens) (UniProt P25098). Put plainly: GRK2 binders displacing RNA aptamer, biochemical, validation, human GRK2, bead flow cytometry (AID 488806;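 active = aptamer binding inhibition above 30%, about 3 SD of noise from non-fluorescent compounds; inactive = inhibition at or below 30%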). To be noted: bead-bound GRK2, FAM-aptamer displacement, at 10 µM, stronger effect = higher value.
Sequence of Beta-adrenergic receptor kinase 1 (Homo sapiens) (P25098 whole entry, looked up): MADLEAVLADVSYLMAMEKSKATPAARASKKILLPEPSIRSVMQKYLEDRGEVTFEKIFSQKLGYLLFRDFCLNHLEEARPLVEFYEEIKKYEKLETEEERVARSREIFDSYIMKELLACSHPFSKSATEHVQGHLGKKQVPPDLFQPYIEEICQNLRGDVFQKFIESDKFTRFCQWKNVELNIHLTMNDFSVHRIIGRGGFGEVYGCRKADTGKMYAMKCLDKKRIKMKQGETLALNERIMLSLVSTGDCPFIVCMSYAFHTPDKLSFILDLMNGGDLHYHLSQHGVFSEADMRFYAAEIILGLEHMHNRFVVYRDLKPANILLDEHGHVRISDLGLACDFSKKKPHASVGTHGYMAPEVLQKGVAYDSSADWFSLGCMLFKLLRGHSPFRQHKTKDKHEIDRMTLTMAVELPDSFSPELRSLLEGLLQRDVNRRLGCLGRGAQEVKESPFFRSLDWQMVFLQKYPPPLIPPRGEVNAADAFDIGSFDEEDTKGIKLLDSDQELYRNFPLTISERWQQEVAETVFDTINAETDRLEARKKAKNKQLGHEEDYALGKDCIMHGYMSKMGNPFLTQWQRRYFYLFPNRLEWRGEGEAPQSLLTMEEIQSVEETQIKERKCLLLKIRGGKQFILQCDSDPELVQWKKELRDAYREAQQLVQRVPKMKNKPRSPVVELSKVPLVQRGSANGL
Test [10] addresses Beta-2 adrenergic receptor (Homo sapiens) (UniProt P07550). Put plainly: beta2AR agonists driving receptor internalization, pilot screen, cell-based, FAP fluorogen, flow cytometry, validation set (AID 504459;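 active = percent response above 42, roughly 3 SD of non-fluorescent test compounds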;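 note: agonist-driven loss of surface beta2AR via internalization measured by FAP dye flow cytometry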). As to conditions: Am2.2-beta2AR cells, FAP surface receptor flow cytometry; at 10 µM; stronger effect = higher value.
For test [11], the target named is AP-2 complex subunit beta (Homo sapiens) (UniProt P63010). As to the kind of experiment: inhibitors of arrestin peptide binding to AP2, pilot screen, biochemical, validation set, GST-AP2 beads, flow cytometry (AID 504541;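 active = inhibition above 54%, about 3 SD of non-fluorescent compounds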;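 note: AP2 carries R879A mutation and is captured from E. coli lysate; bead-bound FITC arrestin peptide fluorescence measuring arrestin peptide binding to AP2; 0% = DMSO wells and 100% = excess unlabeled arrestin peptide control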). As to conditions: FITC arrestin peptide, at 10 µM, stronger effect = higher value, AP2 beta2 appendage fragment, R879A mutant.
Sequence of AP-2 complex subunit beta (Homo sapiens) (P63010 whole entry, looked up, the tested form may be a part, one chain of several): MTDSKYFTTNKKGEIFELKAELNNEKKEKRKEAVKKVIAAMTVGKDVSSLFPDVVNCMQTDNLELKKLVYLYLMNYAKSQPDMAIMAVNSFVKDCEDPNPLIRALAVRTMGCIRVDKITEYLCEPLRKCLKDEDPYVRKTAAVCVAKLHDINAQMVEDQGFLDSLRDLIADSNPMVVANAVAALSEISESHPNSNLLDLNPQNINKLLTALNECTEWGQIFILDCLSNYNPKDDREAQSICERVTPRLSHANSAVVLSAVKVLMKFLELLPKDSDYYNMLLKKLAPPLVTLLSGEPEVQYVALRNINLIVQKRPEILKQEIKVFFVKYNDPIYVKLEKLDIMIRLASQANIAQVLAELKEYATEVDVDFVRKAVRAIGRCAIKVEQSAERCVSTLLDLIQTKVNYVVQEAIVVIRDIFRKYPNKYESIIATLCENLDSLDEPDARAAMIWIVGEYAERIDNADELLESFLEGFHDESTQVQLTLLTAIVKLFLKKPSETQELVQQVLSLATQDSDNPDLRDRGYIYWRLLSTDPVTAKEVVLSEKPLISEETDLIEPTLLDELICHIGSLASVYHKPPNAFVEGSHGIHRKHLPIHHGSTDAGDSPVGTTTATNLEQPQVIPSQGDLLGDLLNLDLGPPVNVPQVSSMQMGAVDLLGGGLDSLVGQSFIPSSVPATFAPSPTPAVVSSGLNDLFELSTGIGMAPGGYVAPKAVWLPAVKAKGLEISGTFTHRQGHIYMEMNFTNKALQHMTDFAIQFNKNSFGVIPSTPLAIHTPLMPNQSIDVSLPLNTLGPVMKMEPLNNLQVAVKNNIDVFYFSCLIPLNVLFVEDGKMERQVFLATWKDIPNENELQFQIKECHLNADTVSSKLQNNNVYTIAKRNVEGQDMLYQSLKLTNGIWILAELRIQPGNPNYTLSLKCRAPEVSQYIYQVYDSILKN
The nature of test [12]: yeast V-ATPase proton transport modulators, S. cerevisiae, pHLuorin, HTS validation (AID 504600; in the data active = response above about 15%;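 note: plate controls were DMSO for no effect and reference compound for full effect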). As to conditions: S. cerevisiae pHLuorin cytosolic pH, at 10 µM, stronger effect = higher value.
For test [13], the system named is anti-desmoglein-3 scFv antibody binding to human DSG3. As to the kind of experiment: inhibitors of anti-DSG3 scFv binding to DSG3, pilot screen, biochemical, validation compound set, bead-based, flow cytometry (AID 588368;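 active = binding below the plate cutoff, the plate median minus 3 SD, with a reading above zero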;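 note: signal is the median channel fluorescence of bead-bound GFP antibody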). As to conditions: Protein G beads, DSG3-Fc, scFv-GFP binding, at 10 µM, stronger effect = lower value.
Test [14] can be described thus: inhibitors of fungal efflux pumps CDR1, CDR2, MDR1, pilot screen, validation compound set, multiplex, phenotypic (AID 588506;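 active = efflux inhibition above 0.42, the validation set average plus 4 SD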;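 note: Nile Red retained in cells so higher fluorescence means more efflux inhibition; 0 = negative control wells and 1 = enniatin B 25 µM full block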). As to conditions: S. cerevisiae pump-expressing triplex, Nile Red efflux flow cytometry; at 10 µM; stronger effect = higher value; the pumps come from Candida albicans.
Test [15] has as its target ATP-binding cassette sub-family B member 6 (Homo sapiens) (UniProt Q9NP58). As to the kind of experiment: ABCB6 transporter inhibitors, pilot screen, K562-ABCB6 cells, flow cytometry, validation set (AID 588550).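 Note: 0% = DMSO wells and 100% = benzethonium chloride 70 µM positive control.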 To be noted: K562-ABCB6 porphyrin accumulation, 1 h, at 10 µM, stronger effect = higher value.
A short description of test [16]: promoters of myeloid differentiation in arrested cells, primary screen, cell-based, GFP/MAC1 double positive, flow cytometry, validation set (AID 588685;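 active = differentiation response of at least 50%, scaled between solvent and reference control, from cells with both markers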;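 note: compound exposure lasts four days before antibody staining and flow analysis; 0% = DMSO wells and 100% = 5 µM fulvestrant positive control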). To be noted: ER-HoxA9 marrow cells, stronger effect = higher value, normalized: vehicle 0, fulvestrant 100.

SMILES strings stand for the structures. Results filed as inconclusive are left out. Activity calls are given as the source filed them.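 Rule for the calls, unless noted: active = inhibition above the screen-wide mean plus 3 SD, about 51%; inactive = the rest.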

Sequence of ATP-binding cassette sub-family B member 6 (Homo sapiens) (Q9NP58 whole entry, looked up): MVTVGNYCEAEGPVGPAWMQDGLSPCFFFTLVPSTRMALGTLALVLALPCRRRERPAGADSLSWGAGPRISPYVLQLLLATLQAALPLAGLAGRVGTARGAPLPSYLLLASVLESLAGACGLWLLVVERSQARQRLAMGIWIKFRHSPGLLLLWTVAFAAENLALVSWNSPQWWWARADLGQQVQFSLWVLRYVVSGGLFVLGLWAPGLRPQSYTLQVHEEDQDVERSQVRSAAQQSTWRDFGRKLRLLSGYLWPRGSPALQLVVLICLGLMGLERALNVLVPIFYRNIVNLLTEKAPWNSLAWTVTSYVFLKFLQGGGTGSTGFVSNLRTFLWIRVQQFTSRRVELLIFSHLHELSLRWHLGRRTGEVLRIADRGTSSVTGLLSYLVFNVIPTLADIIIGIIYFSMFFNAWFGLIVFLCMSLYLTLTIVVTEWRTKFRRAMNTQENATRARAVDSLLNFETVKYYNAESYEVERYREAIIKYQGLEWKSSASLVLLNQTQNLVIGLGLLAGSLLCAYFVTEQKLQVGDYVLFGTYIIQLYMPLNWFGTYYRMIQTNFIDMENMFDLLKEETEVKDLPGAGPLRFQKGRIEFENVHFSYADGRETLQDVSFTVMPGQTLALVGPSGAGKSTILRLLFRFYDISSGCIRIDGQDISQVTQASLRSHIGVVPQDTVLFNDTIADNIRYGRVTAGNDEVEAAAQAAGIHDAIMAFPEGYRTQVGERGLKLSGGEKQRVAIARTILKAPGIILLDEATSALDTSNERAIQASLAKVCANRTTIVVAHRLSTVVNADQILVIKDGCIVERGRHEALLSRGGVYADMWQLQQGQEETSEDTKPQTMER
Sequence of Beta-2 adrenergic receptor (Homo sapiens) (P07550 whole entry, looked up): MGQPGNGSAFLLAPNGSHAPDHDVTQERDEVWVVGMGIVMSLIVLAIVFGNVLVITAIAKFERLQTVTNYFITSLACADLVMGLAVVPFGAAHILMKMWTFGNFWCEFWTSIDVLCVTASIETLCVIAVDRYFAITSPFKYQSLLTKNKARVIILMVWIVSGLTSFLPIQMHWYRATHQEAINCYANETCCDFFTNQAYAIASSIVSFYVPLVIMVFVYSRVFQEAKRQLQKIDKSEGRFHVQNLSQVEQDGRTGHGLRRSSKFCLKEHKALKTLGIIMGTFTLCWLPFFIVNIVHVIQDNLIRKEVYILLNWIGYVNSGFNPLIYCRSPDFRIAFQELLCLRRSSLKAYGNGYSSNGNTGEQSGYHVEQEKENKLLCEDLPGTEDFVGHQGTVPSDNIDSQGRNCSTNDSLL

On to `CCOc1ncnc2c1[nH]c1ccccc12`, for which the percent of DMSO control GFP in test [1] was 99.7% (inactive). For the same molecule, the GFP response vs DMSO was 98.5% (inactive) in test [2] and 88% (inactive) in test [4]. In addition, in test [3], the percent response of DMSO control is 104% (inactive). The GFP response, % of DMSO in test [5] was 85.7% (inactive). In [6], this molecule returned a double positive events of 52.2%. Moreover, the vesicle binding response in [6] is 354% (inactive). The inhibition in test [7] was -8.62% (inactive); in test [11], -7.64% (inactive); in [15] it was 8% (inactive). Moreover, the superoxide response (% of plate) in test [8] was 101% (inactive). Further, in test [9], the aptamer binding inhibition is 4% (inactive). Besides, the values for the response in test [10] and in [12] were 14.8% (inactive) and 19.2% (active), respectively. The binding (% of control) in test [13] was 98.9% (inactive). Also, the efflux inhibition (fraction of control) in [14] is 0.01 (inactive). The differentiation response in test [16] was -31.2% (inactive).
As to `Cc1ccccc1NC(=O)NCCc1c[nH]c2ccccc12`, in [1], the percent of DMSO control GFP was 101% (inactive). Besides, the GFP response vs DMSO in test [2] was 107% (inactive); in test [4], 89.4% (inactive). Moreover, in test [3], the percent response of DMSO control is 101% (inactive). Besides, in test [5], the GFP response, % of DMSO was 98.8% (inactive). In [6], the double positive events was found to be 60.8%. The vesicle binding response in [6] is 12.4% (inactive). Further, the inhibition was 9.71% (inactive) in [7], 7.09% (inactive) in test [11] and 10% (inactive) in [15]. Also, the superoxide response (% of plate) in test [8] is 96.6% (inactive). In addition, the aptamer binding inhibition in test [9] is 2% (inactive). In addition, the response is 9.05% (inactive) in [10] and -3.03% (inactive) in test [12]. In addition, in test [13], the binding (% of control) is 101% (inactive). Further, the efflux inhibition (fraction of control) in [14] was 0.07 (inactive). For the same molecule, in test [16], the differentiation response was -1.88% (inactive).
Consider `CCCC(CCC)C(=O)OC1C[C@H]2CC[C@@H](C1)[N+]2(C)C` (stereo not given in full), for which the percent of DMSO control GFP in test [1] is 95.2% (inactive). The GFP response vs DMSO in test [2] was 132% (inactive); in test [4], 80.9% (inactive). For the same molecule, in test [3], the percent response of DMSO control is 93.9% (inactive). In addition, the GFP response, % of DMSO in [5] is 94.9% (inactive). The same molecule showed a double positive events in [6] of 59.5%. In addition, the vesicle binding response in test [6] is 155% (inactive). For the same molecule, the figures for the inhibition in test [7], in test [11] and in [15] were 14.2% (inactive), -1.17% (inactive) and 9% (inactive), respectively. In addition, the superoxide response (% of plate) in test [8] is 108% (inactive). The aptamer binding inhibition in [9] was 7% (inactive). The response in test [10] was -2.34% (inactive); in [12], 0.47% (inactive). In [13], the binding (% of control) is 101% (inactive). In [14], the efflux inhibition (fraction of control) is 0.27 (inactive). For the same molecule, the differentiation response in test [16] is 3.28% (inactive).
Consider `O=C(O)C1[C@H]2C(=O)N(C3CCCC3)C[C@]23C=C[C@H]1O3` (stereo not given in full), for which, in [1], the percent of DMSO control GFP was 99.5% (inactive). The GFP response vs DMSO in test [2] is 104% (inactive); in test [4], 121% (inactive). In addition, in test [3], the percent response of DMSO control was 101% (inactive). Moreover, the GFP response, % of DMSO in test [5] is 113% (inactive). Besides, the double positive events in test [6] came out at 57.9%. The vesicle binding response in test [6] is 153% (inactive). The figures for the inhibition in test [7], in test [11] and in [15] were 11.7% (inactive), -2.45% (inactive) and 1% (inactive), respectively. The superoxide response (% of plate) in test [8] was 88% (inactive). Besides, the aptamer binding inhibition in test [9] was -2% (inactive). Besides, the response was -17.8% (inactive) in test [10] and -1.21% (inactive) in test [12]. The binding (% of control) in test [13] was 101% (inactive). Besides, in [14], the efflux inhibition (fraction of control) was 0.04 (inactive). In [16], the differentiation response was -6.96% (inactive).
Regarding `CC1(C)Cc2ccccc2-c2nc(-c3ccccc3)oc(=O)c21`, the percent of DMSO control GFP in test [1] was 102% (inactive). Also, the GFP response vs DMSO in test [2] was 94.7% (inactive); in test [4], 107% (inactive). In addition, the percent response of DMSO control in [3] is 96.4% (inactive). In test [5], the GFP response, % of DMSO was 112% (inactive). Also, the double positive events in test [6] is 63.3%. In test [6], the vesicle binding response was 149% (inactive). The inhibition in test [7] is 2.29% (inactive); in [11], -10.6% (inactive); in test [15], 7% (inactive). Also, the superoxide response (% of plate) in [8] is 89.6% (inactive). In test [9], the aptamer binding inhibition was 4% (inactive). The response was -10.1% (inactive) in test [10] and -7.89% (inactive) in test [12]. For the same molecule, the binding (% of control) in test [13] is 98.8% (inactive). Further, in test [14], the efflux inhibition (fraction of control) is 0.08 (inactive). Also, the differentiation response in [16] is -0.06% (inactive).
